Screening results as filed in PubChem.
Chronic BCR inh = chronic active BCR signaling inhibition; ABC-DLBCL IkBa-CBG/CBR reporter, luminescence ratio, 4 h; Potency, µM (titrated, usually from 46.1 µM), without a hit: top-dose activity change, negative = inhibition, usual class: inhibitors; 340,000 tested, 0.05% active; active = well fitted inhibition curve with a large enough effect in the signal ratio, with a control signal flat, not every such curve was filed as active; inconclusive = small, poorly fitted or top-dose-only effect, or effect the other way, or a change in a side signal; the % refers to the signal ratio;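 also: potency is read from the fitted curve at half-maximal effect; plate controls were basal doxycycline-induced cells for no effect and cells given 10 µM MG132 for full effect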
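TMD8 human ABC-DLBCL cells with doxycycline-inducible IκBα–green luciferase fusion and unfused red luciferase, in 0.5% FBS medium; compounds up to 46 uM, 4 h at 37C. Green/red luminescence ratio, filter-overlap corrected, fitted to concentration-response curves.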
ClpP mod = qHTS Assay for Activators of ClpP; 340,000 tested, 1.9% active; purified B. subtilis ClpP, FRET peptide cleavage, 20 min; Potency, µM (doses to about 57.5 µM), for inactives: at the top dose activity change, negative = active; ATP-dependent Clp protease proteolytic subunit (Bacillus subtilis (strain 168)), P80244; active = well fitted falling curve with a large enough effect; inconclusive = small, poorly fitted or top-dose-only effect; inactive = no such curve, though single readings can be large or run the other way; also: potency is read from the fitted curve at half-maximal effect; the source files actives as falling curves though it sought activators and does not explain the sign; nearly all actives have a fitted effect of over 65% in size
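Buffer: 100 mM Tris/HCl pH8, 100 mM KCl, 0.05% low protease BSA, 2.5% glycerol, 0.01% Tween-20. ClpP 10 microg/mL final; 20 min RT; delta FRET normalized to ADEP and DMSO controls.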
hERG WT inh = KCNH2 (human, wildtype) channel inhibition. U2OS, BacMam KCNH2, thallium flux FluxOr; active compounds read low. activity change, % at 1.84 µM. 340,000 tested, 0.37% active;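 active = maximum activity change below -70%; inconclusive = maximum activity change between -70% and -50%; inactive = maximum activity change above -50%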; also: % is scaled to controls: 0 for no effect and ±100 for the full control effect
Target sequence (Q12809 whole entry, looked up): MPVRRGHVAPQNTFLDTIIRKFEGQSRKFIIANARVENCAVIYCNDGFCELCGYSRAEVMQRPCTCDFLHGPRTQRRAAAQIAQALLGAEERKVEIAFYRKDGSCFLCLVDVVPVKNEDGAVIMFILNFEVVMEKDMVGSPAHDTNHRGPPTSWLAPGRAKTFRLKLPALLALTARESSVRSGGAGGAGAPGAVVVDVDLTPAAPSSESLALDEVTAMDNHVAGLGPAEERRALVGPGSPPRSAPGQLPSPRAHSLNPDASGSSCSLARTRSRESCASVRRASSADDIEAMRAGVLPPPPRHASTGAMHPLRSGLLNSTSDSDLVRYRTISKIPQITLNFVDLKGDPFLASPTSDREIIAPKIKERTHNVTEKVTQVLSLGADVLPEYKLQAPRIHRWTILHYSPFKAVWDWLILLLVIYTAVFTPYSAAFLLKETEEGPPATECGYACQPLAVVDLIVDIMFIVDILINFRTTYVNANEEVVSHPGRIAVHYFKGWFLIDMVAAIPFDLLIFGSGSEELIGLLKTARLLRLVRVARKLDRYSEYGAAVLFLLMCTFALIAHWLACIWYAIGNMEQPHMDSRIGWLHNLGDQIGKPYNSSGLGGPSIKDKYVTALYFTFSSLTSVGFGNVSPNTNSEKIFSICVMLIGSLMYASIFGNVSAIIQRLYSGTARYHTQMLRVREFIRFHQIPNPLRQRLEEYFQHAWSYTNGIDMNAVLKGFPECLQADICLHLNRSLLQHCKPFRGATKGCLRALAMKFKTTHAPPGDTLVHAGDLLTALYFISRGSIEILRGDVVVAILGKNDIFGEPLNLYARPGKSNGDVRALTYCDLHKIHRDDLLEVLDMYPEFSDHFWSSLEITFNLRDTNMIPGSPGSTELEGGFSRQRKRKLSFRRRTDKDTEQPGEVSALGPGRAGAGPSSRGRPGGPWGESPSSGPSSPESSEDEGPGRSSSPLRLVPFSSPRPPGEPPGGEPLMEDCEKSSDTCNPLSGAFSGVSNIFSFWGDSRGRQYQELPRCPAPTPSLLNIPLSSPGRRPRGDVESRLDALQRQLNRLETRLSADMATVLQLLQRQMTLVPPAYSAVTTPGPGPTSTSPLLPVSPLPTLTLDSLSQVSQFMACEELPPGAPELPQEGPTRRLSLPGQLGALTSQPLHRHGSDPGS
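U2OS cells transduced with wild-type KCNH2 virus are loaded with FluxOr dye for 45 min, and thallium flux is measured in kinetic reads before and after stimulation buffer. Rate constants are normalized to DMSO controls.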
12-LOX inh = inhibitors of human 12S-lipoxygenase ALOX12 | P18054 | 580,000 tested, 1.1% active | AID 1671190 | purified 12hLO, xylenol orange hydroperoxide absorbance | Potency, µM (highest dose often 108 µM), for the others: at the top dose activity change, negative = inhibition, usual class: inhibitors; active = well fitted inhibition curve with a large enough effect; inconclusive = small, poorly fitted or top-dose-only effect, or another doubt; inactive = no such curve, though single readings can be large or run the other way; also: potency is read from the fitted curve at half-maximal effect; % is scaled to controls: 0 for no effect and ±100 for the full control effect
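Purified human 12hLO (150 nM final) in 25 mM Hepes, 0.01% Triton X-100, pH 7.0 was preincubated 15 min at room temperature with compound. Then 40 uM arachidonic acid was added, 30 min. Hydroperoxide was read by Fe-XO absorbance ratio 573/405 nm.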
LDHA block = LDHA (human) enzyme inhibition | AID 1347041 | activity change, % (values are at about 110 or 230 µM) | P00338 | purified LDHA, NADH/diaphorase-resazurin fluorescence; active compounds read low | 480,000 tested, 0.15% active; in the data active = activity change below about -30%; inconclusive = mostly about -25% to -30%;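 also: plate controls were DMSO wells for no effect and wells without enzyme for full effect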
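LDH5 2 nM; NADH 0.06 mM, pyruvate 0.2 mM; 200 mM Tris pH 7.4, EDTA, Tween-20; 5 min RT. Detection: diaphorase 0.133 mg/mL + resazurin 37 µM, fluorescence ex540/em590 at 0 and 20 min; normalized to enzyme-free and DMSO wells.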
KCNH2 3.1 block = KCNH2 3.1 (human) potassium channel inhibition; U2OS KCNH2 3.1, thallium flux FluxOr; active compounds read low; activity change, % (tested at about 1.8 µM); 340,000 tested, 0.95% active; AID 720553;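 active = maximum activity change below -70%; inconclusive = maximum activity change from -70% to -50%; inactive = maximum activity change above -50%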;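 also: thallium influx rate constant from kinetic fluorescence after stimulation buffer; % is scaled to controls: 0 for no effect and ±100 for the full control effect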
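Channel expression came from 3.1 mutant virus (1.77 x 10^8 /mL) applied to suspended U2OS cells for 4 h. Flux was tracked with FluxOr dye plus Red40 quencher, and kinetic rate constants normalized to controls.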
Numbers without * were called inactive; i = inactive; ? = inconclusive; . = no result given; ! = a repeat was not active; [ ] = another dose, or the depositor's remark. In the library only some 3% were active in any assay of this set; here they are far more common.

SMILES	Chronic BCR inh	ClpP mod	hERG WT inh	12-LOX inh	LDHA block	KCNH2 3.1 block
COc1ccc(C(=O)Nc2ccc3c(c2)CN(Cc2cccc(OC)c2OC)C(=O)CO3)cc1OC	.	.	.	-2.7%	.	.
c1ccc(CCNc2ncncc2-c2nc(-c3ccccc3)no2)cc1	.	.	.	13.4%	.	.
N#C/C(=C\c1c(Cl)cccc1Cl)c1nc2ccccc2[nH]1	?	-14.2%	10.3	0.0%	-2.3	9.5
CCN(CC)CCN(C(=O)/C=C/c1cccs1)c1nc2ccc(F)cc2s1	?	1.5%	-22.4	-9.7%	-1.9	-28.0
COc1ccc2c(c1)c(=O)oc1cc(OCC(=O)NC3CC3)ccc12	?	?	-0.6	0.0%	-5.6	3.9
COc1ccccc1/C=C/C(=O)N1CCOCC1	?	-23.3%	-11.0	3.7%	-3.4	6.6
N#Cc1ccc(OCC(O)CN2CCN(CC(O)COc3ccc(C#N)cc3)CC2)cc1 (stereo not given)	-0.1%	.	-147.1*	15.3%	-8.1	-107.0*
COc1ccc(C(=O)OCc2ccc(Cl)cc2)c(OC)c1OC	.	.	.	7.4%	4.0	.
CC1C/C(=N/NC(=S)Nc2ccc(SC(F)F)cc2)CC(C)(C)C1 (stereo not given)	.	.	.	28.2µM*	1.0	.
Cc1cccc(NC2=C(C(N)=O)S(=O)(=O)c3ccccc32)c1	.	.	.	?	-2.7	.
CCOc1ccccc1N1CCN(C/C=C/c2ccc(N(C)C)cc2)CC1	?	28.2µM*	2.9	?	-6.3	.
COC(=O)CC(C(=O)OC)N1CCCC1 (stereo not given)	.	.	.	?	-5.4	.
C/C(=N\NC(=O)c1nc2ccccn2c1C)c1ccc2c(c1)OCO2	?	-2.5%	-2.1	-18.7%	-4.2	-1.3
CCOc1ccc(C(=O)Nc2nnc(NC(=S)Nc3ccccc3)s2)cc1	-12.5%	2.0%	-1.4	-24.0%	-7.1	-13.7
Nc1nc(Cl)nc(Nc2ccccc2)c1[N+](=O)[O-]	.	.	.	?	6.2	.
Fc1ccccc1Sc1ccccc1CNC1=NCCN1	-3.5%	1.8%	-16.4	?	-14.0	-30.4
N=C1C(c2nc3ccccc3c(=O)[nH]2)=C(O)CN1c1ccc(Cl)c(Cl)c1	.	.	.	-4.1%	-10.2	.
CCOC(=O)c1c(OCC)[nH]c2c1cc(O)c1ccccc12	?	22.4µM*	-8.4	?	32.6	-3.1
CCOC(=O)C1=CNS(=O)(=O)NC1c1ccc2ccccc2c1 (stereo not given)	-1.5%	-2.6%	-9.5	31.6µM*	0.5	13.9
COc1cc(CN2CC[C@H](c3nc4ccccc4o3)C2)cc(OC)c1OC	.	.	.	2.7%[176 µM]	.	.
Cn1c(=O)c2c(nc(N/N=C/c3ccc(OC(=O)c4ccco4)cc3)n2Cc2ccccc2)n(C)c1=O	4.8%	28.2µM*	8.1	14.6%	-1.6	6.1
CNC(=O)/C(C#N)=C/c1c(N2CC(C)OC(C)C2)nc2ccccn2c1=O (stereo not given)	4.8%	28.2µM*	18.4	-23.8%	-4.9	-4.3
COc1cc([C@@H]2c3cc4c(cc3[C@H](O)[C@@H](CO)[C@@H]2C(=O)NC2CCCC2)OCO4)cc(OC)c1OC	.	.	.	56.2%	.	.
CCN(CC)CCn1c2ccccc2c2nc3ccccc3nc21	?	0.1%	2.8	?	2.7	3.3
Cc1cccc(C(=O)NNC(=S)NC(=O)c2ccc(C(C)(C)C)cc2)c1	.	.	.	17.8µM*	-9.8	.
SMILES	Chronic BCR inh	ClpP mod	hERG WT inh	12-LOX inh	LDHA block	KCNH2 3.1 block
CCCCNc1c(-c2ccc(SC(C)CC)c(OC)c2)nc2ccc(C)cn12 (stereo not given)	?	4.3%	25.7	?	7.8	-30.7
CCN(c1ccccc1)S(=O)(=O)c1ccc2[nH]cc(C(=O)N3CCOCC3)c(=O)c2c1	-1.0%	31.6µM*	2.5	i	-4.4	6.8
CCOC(=O)C1(Cc2ccccc2)CCN(C2Cc3ccccc3C2)CC1	-1.2%	.	-3.3	10.1%	3.1	-86.5*
COc1ccc(-c2ccc(-c3nnc(-c4cc(OC)ccc4OC)o3)cc2)cc1	-0.1%	15.8µM*	26.3	1.5%	-4.3	-10.6
Cc1ccc(CN2CCC(c3nc4ccc(Cl)cc4[nH]3)CC2)cc1	-4.7%	0.1%	-132.4*	?	-1.2	-92.9*
O=C(Cc1ccc(Cl)cc1)N1CCC2(CC1)NC(=O)N(c1cccc(F)c1)N2	.	.	.	3.16µM*	.	.
COc1ccc(-c2cc(C(F)(F)F)nc(-n3cncn3)n2)cc1	29.8%	20µM*	-0.5	-22.8%	1.1	?
O=C(c1cccc(Br)c1)N1CCCc2ccccc21	-0.6%	0.3%	-7.1	0.0%	1.5	-10.0
CCN(CC)CC(=O)Nc1cc(N(C)C)nc2ccccc12	-8.1%	.	1.9	0.0%	-33.3*	5.0
CCN(CC)c1ccc(/C=C(/C#N)c2nc3ccc(C)cc3[nH]2)c(OC(C)C)c1	?	-0.8%	-70.3*	-4.4%	8.2	?
N#C/C(=N\Nc1ccc(Cl)cc1)C(=O)c1ccccc1	?	-1.0%	-15.2	?	-2.5	-1.7
CCCC(=O)Nc1c(-c2ccc(OC)cc2)c(=O)c2ccccc2n1C	6.8%	15.8µM*	-36.7	13.2%	-10.2	-1.7
Cc1ncsc1CCC(=O)N1CCC2(CCNCC2)CC1	.	.	.	15.8µM*	.	.
COc1ccc(C2CCCN2C(=O)NCCn2ccnc2)c(OC)c1 (stereo not given)	.	.	.	?	-0.9	.
CCOC(=O)c1cc(-c2ccco2)nc2c1c(C)nn2-c1ccccc1	-0.3%	-4.7%	11.8	35.5µM*!	4.2	-17.4
OC(C#CCCN1CCCCC1)(c1ccccc1)C1CCCCC1 (stereo not given)	-0.4%	-1.5%	6.0	162.4%	-7.8	1.1
CC(C)c1ccc(NC(=O)Cn2cnnc2C#N)cc1	.	.	.	5.4%	2.9	.
CCOC(=O)c1cnc2c(C)cccc2c1Nc1ccccc1OCC	.	.	.	22.9%	-34.7*	.
O=C(c1cc(Cl)c2c(c1)OCCO2)N1CCSc2ccccc21	.	.	.	1.2%	2.5	.
Cc1ccc(C2=NOC(=O)/C2=C\C=C\c2ccccc2)cc1	?	31.6µM*	-9.3	1.12µM*	-2.4	4.2
COc1ccccc1Oc1coc2c(CN(C)C)c(O)ccc2c1=O	0.2%	28.2µM*	-3.9	?	1.5	-2.3
CN(c1ccc(F)cc1)S(=O)(=O)c1ccc(Cl)c(C(=O)NCC(c2ccco2)N2CCCCC2)c1 (stereo not given)	?	-0.3%	6.0	0.794µM*	-4.3	-32.3
Cc1cc(C)nc(N2CCCC(C(=O)NCCc3ccc(F)cc3)C2)n1 (stereo not given)	1.2%	11.2µM*	-11.4	15.6%	-7.2	3.1
Nc1nc(CN2CCCCCC2)nc(Nc2ccccc2)n1	?	-1.7%	3.2	-5.6%	-3.8	-32.1
CN1c2cc(C(=O)Nc3ccc(Oc4ccccc4)cc3)ccc2C(=O)N2CCCCC21 (stereo not given)	.	.	.	-29.4%	.	.
CCOc1ccc2oc(-c3ccccc3)c(C(=O)N3CCN(CCO)CC3)c2c1	-10.2%	14.1µM*	1.1	-2.5%	4.7	.
Cc1cc2oc(=O)cc(CN3CCCCC3)c2cc1Cl	.	-2.9%	.	?	-13.2	.
